Screening results deposited in PubChem by National Center for Advancing Translational Sciences (NCATS).
Shown are actives, neighbours in structure and some others; about 11% of the full set was active somewhere.
Pf growth 96h – Primary qHTS for delayed death inhibitors of the malarial parasite plastid, 96 hour incubation. P. falciparum luciferase reporter growth, 96 h. Potency, µM (doses to about 28.7 µM), most hits filed as inhibitors. 320,000 compounds, 6.9% hits
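Erythrocytes infected with luciferase-expressing P. falciparum were dispensed at 2% hematocrit and 0.05% parasitemia (final), then incubated with compounds 96 hours at 37 C in 5% CO2. Luminescence after detection reagent addition reported growth.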
AMA1 RON2 block – qHTS for Inhibitors of AMA1-RON; Towards Development of Antimalarial Drug Lead: Primary Screen; Plasmodium falciparum AMA1 (3D7) - RON2 peptide interaction; AlphaScreen AMA1-biotinylated RON2 peptide binding; Potency, µM (highest dose often 58.2 µM), actives largely listed as inhibitors; 360,000 compounds, 0.2% hits; AID 720542, 2013; note: nearly all actives have a fitted effect of over 45% in size
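AMA1 (3D7) with his tag at 25 nM final met compounds first, then biotinylated RON2 peptide at 25 nM; detection used donor plus acceptor beads, 10 µg/mL apiece, read by AlphaScreen after 30 min at room temperature.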
AmpC inh no detg – qHTS Inhibitors of AmpC Beta-Lactamase (assay without detergent); P00811; AmpC nitrocefin hydrolysis, absorbance 480 nm, 0.0001% Triton; Potency, µM (series often up to 57.1 µM), usual class: inhibitors; 330,000 compounds, 0.52% hits; AID 485341, 2010; note: nearly all actives have a fitted effect of over 20% in size
Target sequence (P00811 whole entry, looked up): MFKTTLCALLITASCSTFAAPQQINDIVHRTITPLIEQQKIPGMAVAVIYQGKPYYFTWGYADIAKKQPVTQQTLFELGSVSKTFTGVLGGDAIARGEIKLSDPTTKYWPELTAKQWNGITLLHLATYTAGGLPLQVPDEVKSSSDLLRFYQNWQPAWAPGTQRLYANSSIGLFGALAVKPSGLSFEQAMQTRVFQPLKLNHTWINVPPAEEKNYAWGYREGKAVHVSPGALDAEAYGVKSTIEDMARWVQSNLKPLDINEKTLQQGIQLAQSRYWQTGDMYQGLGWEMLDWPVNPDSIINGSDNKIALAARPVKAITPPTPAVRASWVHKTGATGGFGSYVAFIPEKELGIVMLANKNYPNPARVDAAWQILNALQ
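AmpC (5.3 nM in the dispensed reagent) in 20 mM phosphate pH 7.0 with 0.01% (detergent screen) or 0.0001% Triton X-100 was preincubated with compounds for 15 min at room temperature. Nitrocefin was then added from an 800 uM solution, and hydrolysis was followed at 480 nm.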
Pf growth 48h – Primary qHTS for delayed death inhibitors of the malarial parasite plastid, 48 hour incubation; 310,000 compounds, 5.9% hits; Potency, µM (top dose mostly 28.7 µM), hits mostly inhibitors; P. falciparum luciferase growth in erythrocytes, 48 h
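Cell-based growth assay: transgenic P. falciparum expressing firefly luciferase, cultured in red cells within RPMI 1640 containing 0.5% w/v Albumax, 24 mM bicarbonate and gentamycin. A drop in luciferase activity indicates inhibition.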
HCV inhibitor – qHTS Assay for Inhibitors of Hepatitis C Virus (HCV). 340,000 compounds, 3.4% hits. Huh7.5.1 HCVcc-Cre infection, luciferase reporter, 44 h. Potency, µM (highest dose often 41.8 µM), actives largely listed as inhibitors
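Cells (1,000/well) were plated 4 h before compound, then infected with HCVcc-Cre virus (~0.5 moi). After 44 h further culture, infection was read as luciferase luminescence following a 15 min substrate incubation at room temperature.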
AmpC inh detg – qHTS Inhibitors of AmpC Beta-Lactamase (assay with detergent) | Potency, µM (titrated, usually from 114 µM), actives largely listed as inhibitors | 370,000 compounds, 0.041% hits | P00811 | AmpC hydrolysis of nitrocefin, absorbance 480 nm, 0.01% Triton; note: nearly all actives have a fitted effect of over 25% in size
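20 mM phosphate pH 7.0 + 0.01% (detergent screen) or 0.0001% Triton X-100; 5.3 nM AmpC reagent; cpd preinc 15 min RT; nitrocefin (800 uM stock) to start; A480 q20 s × 4 min; Activity was normalised to no-enzyme and no-compound control wells.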
Hits are given with their value; n = inactive; u = inconclusive; x = not tested or not shown; [ ] = another dose, or the depositor's remark. Calls come from the whole dose curve; as a rule, active = well fitted curve in the direction sought with a large enough effect; inconclusive = small, poorly fitted or top-dose-only effect, or another doubt; inactive = no such curve, though single readings can be large; an effect the other way counts as inactive or inconclusive.

SMILES | Pf growth 96h | AMA1 RON2 block | AmpC inh no detg | Pf growth 48h | HCV inhibitor | AmpC inh detg
O=C(NCc1ccccc1)NC12CC3CC(CC(C3)C1)C2 | n | n | n | n | n | n
CC1CCCC(C)N1CC(O)COc1c(F)cc(Br)cc1F (centres undefined) | u | n | n | 10µM | n | n
O=C(N/N=C/c1cccs1)c1cccc(S(=O)(=O)Nc2ccc(Cl)cc2)c1 | n | n | 14.1µM | n | n | n
COc1ccc(C(=O)N2CCc3ccc(NC(=O)c4ccccn4)cc3C2)cc1F | n | n | n | u | 11µM | n
COc1ccc2cc3cc(C(=O)NC(C)C)oc3nc2c1 | 2.94µM | n | n | x | n | n
Cc1ccccc1NC(=O)CSc1nc(O)cc(=O)n1C | n | n | n | n | n | n
O=C(NCc1ccco1)c1ccc(N2CCCCC2)c([N+](=O)[O-])c1 | 6.6µM | n | n | 8.3µM | u | n
Nc1cc2nc3ccccc3oc-2cc1=O | 4.7µM | n | n | 4.7µM | n | n
COc1cccc(NC(=O)Nc2ccc(CC(=O)O)cc2)c1 | 2.3µM | n | n | n | n | n
CN(C)c1ccc(C(=O)OCC(=O)c2cccs2)cc1 | 9.28µM | n | n | n | n | n
C/C(N)=C(/C#N)C(=O)CSc1nnc(Nc2c(C)cccc2C)s1 | 12µM | n | n | u | n | n
CNC(=O)c1c(NC(=O)c2ccco2)sc2c1CCC2 | n | n | n | n | 11.2µM | n
CC(=O)OCCNc1nc(-c2ccccc2)nc2ccccc12 | n | n | n | n | 10µM | n
CC(=O)C1=C(C)OC(N)=C(C#N)C1c1cc2cccc(C)c2nc1Cl (centres undefined) | u | n | n | n | n | u
Cc1ccc(-n2nc(C)c3c(C(=O)Nc4ccc(Br)c(C)c4)cc(C)nc32)cc1 | x | x | x | x | x | n
COC(=O)CC(=O)CSc1nc(C)cc(C)c1C#N | 8.28µM | n | n | n | n | u
COc1ccc(N(CC(=O)NCc2cccnc2)S(=O)(=O)c2ccc(C)c([N+](=O)[O-])c2)cc1 | u | n | n | n | n | n
CC(C)COc1ccc(C(=O)N/N=C/c2ccoc2)cc1 | 5.9µM | n | n | n | n | n
CCc1ccccc1NC(=O)N1CCOc2ccccc21 | x | x | x | x | x | n
CC(Oc1cc2oc(=O)c3c(c2cc1Cl)CCC3)C(=O)NC1CC(C)(C)NC(C)(C)C1 (centres undefined) | u | n | n | 13.1µM | u | n
COc1ccc(-c2cn(-c3ccc(Cl)cc3)c3[n+]2CCCCC3)cc1 | u | n | n | u | n | n
CCOC(=O)c1ccc(NC(=O)Cc2coc3cc(C)cc(C)c23)cc1 | x | x | x | x | x | n
CCOC(=O)C1CCN(c2nc3c(C)cccn3c(=O)c2/C=C(\C#N)S(=O)(=O)c2ccccc2)CC1 | u | n | n | 9.28µM | n | n
COc1cccc(C(CNC(=O)c2ccc(Cl)c(S(=O)(=O)N3CCCC3)c2)N(C)C)c1 (centres undefined) | x | n | n | x | u | x
O=c1ccc(Oc2nc(N3CCCCC3)nc(N3CCCCC3)n2)n[nH]1 | 3.7µM | n | n | n | u | n
SMILES | Pf growth 96h | AMA1 RON2 block | AmpC inh no detg | Pf growth 48h | HCV inhibitor | AmpC inh detg
COc1ccc(CNC(=O)C2(CC3CC(c4ccccc4)=NO3)CCN(C(=O)C3(C)CC3)CC2)cc1 (centres undefined) | x | n | x | x | n | x
COc1cccc(NS(=O)(=O)c2c(C)cc(C)cc2C)c1 | u | n | n | 13.1µM | n | n
C=Cc1ccc(CSc2nnc(C)n3c2cc2occc23)cc1 | x | x | x | x | x | n
COc1ccc(C)cc1NC(=O)C(C)N(c1ccc(C)cc1)S(C)(=O)=O (centres undefined) | n | n | n | u | n | n
Cc1ccc(/C=N/NC(=O)c2cccc(NC(=O)c3ccccc3C)c2)o1 | n | n | u | n | n | n
Cc1ccc(/C=C2/SC(=S)N(CCC(=O)N3CCN(C)CC3)C2=O)cc1 | 12µM | n | n | u | u | n
COc1ccccc1CNC(=O)CCN1C(=O)COc2ccc(C)cc21 | n | n | n | n | n | n
COc1ccccc1C(=O)Nc1c(C(=O)N2CCN(c3ccccc3F)CC2)oc2ccccc12 | x | x | x | x | x | n
CCOc1ccc(OCC)c(NC(=O)c2ccc(-c3ccccc3)s2)c1 | x | x | x | x | x | n
CCOC(=O)C(C)NC(=O)c1c(C)oc2ncn(CC(C)C)c(=O)c12 (centres undefined) | x | x | x | x | x | n
CC(=O)Nc1ccc(Nc2nc(C)c([N+](=O)[O-])c(Nc3ccccc3)n2)cc1 | u | n | n | u | u | u
CCN(C(=O)CCS(=O)(=O)c1cc2[nH]c(=O)c(=O)[nH]c2cc1C)c1ccccc1 | x | x | x | x | x | n
O=C1c2ccccc2C(Nc2ccc3c(c2)OCCO3)N1c1ccccn1 (centres undefined) | n | n | n | 9.3µM | n | n
